Assay outcomes: PubChem BioAssay, National Center for Advancing Translational Sciences (NCATS)
Compounds with a hit are over-represented: about 2.8% of the library has one in this group of screens.
SNCA expr inh: inhibitors of alpha-synuclein (SNCA) gene expression; HEK-293 SNCA-luciferase knock-in, luminescence, 24 h; 140,000 tested, 0.17% active; Potency, µM (titrated, usually from 57.2 µM), actives largely listed as inhibitors; note: nearly all actives have a fitted effect of over 45% in size
KDM5B inh: inhibitors of human KDM5B histone demethylase. AID 1347165. KDM5B demethylase, FDH-coupled NADH fluorescence (FDH is formaldehyde dehydrogenase). Potency, µM (doses to about 57.7 µM), hits mostly inhibitors. 220,000 tested, 2.6% active. Q9UGL1; note: nearly all actives have a fitted effect of over 70% in size
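Measured: NADH fluorescence change, 30 min, RT. System: KDM5BΔAP 200 nM final, H3K4me3 peptide, α-KG, Fe(II), ascorbate, NAD⁺ plus FDH, pH 7.5 HEPES. Compounds: titrated, 10 min pre-incubation with enzyme.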
IP6K1 inhibitor: blocks human inositol hexakisphosphate kinase 1; Q92551; IP6K1 kinase, ADP-Glo luminescence, 2 h; stronger effect = lower value; activity change, % (series mostly up to about 58 µM); 140,000 tested, 0.81% active; AID 1645851; in the data active = activity change below about -25%
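ADP-Glo luminescence measures ADP made by human IP6K1 during a 2 h RT reaction with ATP/IP6 (mix at 1.3 mM/130 uM); top library doses 57.5 and 19.1 uM final.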
SNCA viab count: counter-screen for SNCA expression inhibitors: cell viability; 150,000 tested, 0.12% active; HEK-293-SNCA-luc viability, GF-AFC fluorescence, 24 h; Potency, µM (titrated, usually from 57.1 µM), most hits filed as cytotoxic; note: nearly all actives have a fitted effect of over 30% in size
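Cytotoxicity counterscreen: after 24 h compound treatment of genome-edited SNCA-luciferase HEK-293 cells, live-cell protease substrate GF-AFC read by fluorescence after 30 min; activity scaled between DMSO (0%) and medium-only (-100%), curves Hill-fitted.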
IP6K1 conf: human IP6K1 inhibition, confirmatory. AID 1645852. shares compounds with IP6K1 inhibitor. 1,200 tested, 13% active. recombinant IP6K1 kinase, ADP-Glo luminescence, 2 h. Potency, µM (doses to about 49 µM), hits mostly inhibitors; note: nearly all actives have a fitted effect of over 65% in size
Numbers stand for hits; – = inactive; ? = inconclusive; · = not tested or not shown; [ ] = another dose, or the depositor's remark. Unless noted, calls come from the whole dose curve; as a rule, active = well fitted curve in the direction sought with a large enough effect; inconclusive = small, poorly fitted or top-dose-only effect, or another doubt; inactive = no such curve, though single readings can be large; an effect the other way counts as inactive or inconclusive.

SMILES	SNCA expr inh	KDM5B inh	IP6K1 inhibitor	SNCA viab count	IP6K1 conf
O=C(c1cc(O)c(O)c(O)c1)c1ccc(O)c(O)c1O	–	·	-67	–	–
c1cn(-c2ccc3cn[nH]c3c2)c(-c2cc3n(n2)CCCNC3)n1	–	–	–	–	·
Cc1sc2ncn(Cc3nc(-c4ccco4)no3)c(=O)c2c1C	·	–	·	·	·
Cc1ccc([N+](=O)[O-])cc1S(=O)(=O)N1CCn2cccc2C1c1ccccc1F (centres undefined)	–	?	-26.3	–	–
FC(F)(F)c1ccc2nc([C@H]3CCN(C4CCCCC4)C3)[nH]c2c1	–	?	–	–	·
Cc1ccc(NC(=S)NNC=O)cc1Cl	·	–	·	·	·
CC1(C)Cc2sc3c(=O)n(CC(=O)c4ccc(Br)cc4)cnc3c2CO1	·	–	·	·	·
COc1cc(/C=C2\C(=O)Nc3ccccc32)ccc1O	·	·	·	·	10µM
c1csc(CNCCCN2CCCCC2)c1	·	–	·	·	·
CC(Oc1ccccc1Cl)C(=O)N1CCN(CCc2ccccn2)CC1 (centres undefined)	–	–	–	–	·
COCCCNC(=O)c1cn2cc(-c3ccc(OC)cc3)sc2n1	–	·	–	–	·
O=C(Nc1cccc(F)c1)Nc1ccnn1C1CCN(C(=O)C2CCC2)CC1	–	–	-32	–	–
COc1cccc(N2CCN(C(=O)CCSCc3ccccc3F)CC2)c1	–	–	-29	–	–
COc1cccc(CN2Cc3nc(-c4ccc(F)cc4)ccc3OCC2=O)c1	?	–	–	–	·
Cc1ccc(NCc2cccn2-c2nnc(N3CCC(C(=O)NCc4ccc(OC(C)C)cc4)CC3)s2)cc1	?	?	–	–	·
CSCCNC(=O)C1CCCN1c1nccc(Nc2ccc(C)cc2)n1 (centres undefined)	–	·	–	–[12.5 µM]	·
Cn1cc(CN2CC[C@@H](c3ccc4c(c3)OCO4)[C@H](O)C2)c2ccccc21	–	?	–	–	·
COc1cccc(NC(=O)CSc2nnc3scc(-c4ccc(Cl)cc4)n23)c1	–	–	-37	–	–
Cn1c(=O)c2[nH]c(-c3ccc(S(=O)(=O)O)cc3)nc2n(C)c1=O	–	·	·	–	–
COc1ncccc1-c1cnc2[nH]cc(CC(=O)Nc3cccnc3)c2c1	–	?	–	?	·
COc1ccc(C(=O)N[C@H]2C[C@H]3C(=O)Nc4ccccc4C(=O)N3C2)cc1	–	–	–	?	·
COc1ccc([S+](=O)([O-])c2nnn3c2nc(NCc2ccncc2)c2ccccc23)cc1	–	?	–	–	·
OCc1ccc(-c2cc(-c3ccncc3)c3cncn3c2)cc1	–	?	–	–	·
Cc1ccc(-c2nc(S(=O)(=O)c3ccc(Cl)cc3)c(N3CCCCC3)o2)cc1	–	?	-34.2	–	?
Cc1ccc(-c2ccc(=O)n(CCC(=O)NCCc3ccccc3)n2)cc1	–	?	-27	–	–
SMILES	SNCA expr inh	KDM5B inh	IP6K1 inhibitor	SNCA viab count	IP6K1 conf
CC1CCN(c2ccc(-c3cccc(N)c3)nn2)CC1	1.4µM	–	-44	–	?
Cc1nn(-c2ccccc2)c2c1C(C(C)C)N(C1CCN(C(=O)c3cccc(Cl)c3)CC1)C2=O (centres undefined)	·	·	–	·	·
O=C(Cc1ccsc1)NCc1nnc2ccc(-c3ccc(Cl)cc3)nn12	–	25.1µM	–	–	·
CN(C)C[C@@H]1CN(c2ncccn2)C[C@H]1NC(=O)c1cnco1	–	32µM	–	–	·
O=C(NCCc1csc(-c2ncccn2)n1)C1NCCc2[nH]cnc21 (centres undefined)	–	–	–	–	·
CSc1ccc(-c2cccc(C(=O)NCCNC(=O)C3CC3)c2)cc1	–	·	–	–[12.5 µM]	·
N#CC(=Cc1ccc(O)c(O)c1)C(=O)NCc1ccccc1	–	·	·	–	?
Cc1nn(-c2ccccc2)c2sc(C(=O)Nc3cccc(O)c3)cc12	?	–	-27	?	?
Cc1oc2ncn(CC(C)C)c(=O)c2c1C(=O)NCCCN(Cc1ccccc1)C(C)C	–	–	-29	–	–
Cn1nnnc1SCCNCc1cc(Br)ccc1OCc1ccccc1Cl	?	–	-41	?	–
O=C(NCc1ccc(C(F)(F)F)cc1)C1CCN(C(=O)c2ccc(-c3cncnc3)cc2)CC1	·	·	–	·	·
Cc1ccc(B(O)O)c2cccnc12	·	–	·	·	·
Cc1cc2cc(-c3c(C)noc3C)nc(-c3ccsc3)c2o1	–	?	–	–	·
Cc1nnc(NC(=O)c2nc(S(=O)(=O)Cc3ccccc3)ncc2Cl)s1	?	?	-34.5	?	–
N#Cc1cccc(NC(=O)c2cc3c(s2)-c2ccc(Cl)cc2SC3)c1	–	?	-50	–	–
CCN1CCN(C(=O)c2nc3sccn3c2-c2cccc(C(F)(F)F)c2)CC1	–	·	–	–	·
O=C(c1ccc2cc[nH]c2c1)N1CCN(C(=O)c2nnn3c2COC(c2ccc(Cl)cc2)C3)CC1 (centres undefined)	–	?	-28	–	–
COc1ccccc1C(=O)Nc1ccc2oc(-c3ccc4ccccc4c3)nc2c1	·	–	·	·	·
CC(=O)Nc1ccc(NS(=O)(=O)c2ccc(Cl)s2)cc1	–	–	-27.8	–	–
O=C1CCN(Cc2ccncc2)CCCC(C(=O)N2CCN(c3ccccn3)CC2)CCN1 (centres undefined)	–	?	–	–	·
COCCN1C(=O)c2ccccc2C(C(=O)NCCc2ccc(F)cc2)C12CCCC2 (centres undefined)	–	28µM	–	–	·
NS(=O)(=O)c1ccc(N/N=C/C=C/c2ccccc2[N+](=O)[O-])c([N+](=O)[O-])c1	·	–	·	·	·
